ERK AVP inh: vasopressin-driven ERK pathway inhibition | Potency, µM (top dose mostly 57.5 µM), usual class: inhibitors | HEK293-V1b, vasopressin-stimulated pERK AlphaScreen | 0.99% of 72,000 active; further: nearly all actives have a fitted effect of over 55% in size
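HEK293 cells stably expressing V1b receptor, seeded overnight in 1% FBS, were treated with compounds for 30 min at 37C, then stimulated 5 min with 25 nM vasopressin; phospho-ERK read by AlphaScreen SureFire after lysis.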
GFP derepression: derepresses silenced GFP locus in mouse C127i cells. mouse C127i GFP locus derepression, cytometry, 30 h. Potency, µM (top dose mostly 46.1 µM). 0.09% of 68,000 active. AID 597
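Derepression screen: silenced CMV-GFP reporter in murine C127i cells, 30 h compound incubation at 37 C, washed cells imaged by laser-scanning cytometer to enumerate GFP-expressing objects of 20 to 120 um.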
HBB splice mod: alters splicing of the hemoglobin beta chain; HBB splicing reporter cell assay, activation; EGFP reporter with mutant IVS2-654 intron; response scale: normalised to 500 nM splice-correcting PNA; Potency, µM (series often up to 46.1 µM), hits mostly activators; 0.06% of 65,000 active
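HeLa cells stably expressing EGFP interrupted by mutant beta-globin intron 2 (IVS2-654), 500/well in 2% FCS. Treated with compound for 2 days at 37C. Splicing correction scored as total well GFP intensity (488 nm excitation, 500-520 nm emission); 500 nM antisense PNA served as control.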
HEK293 cAMP ctrl: raises cAMP in parental HEK293 cells, TSHR agonist counter-screen; 2.5% of 73,000 active; parental HEK293 CNG cAMP sensor, membrane potential fluorescence; Potency, µM (top dose mostly 57.1 µM), actives largely listed as activators; further: nearly all actives have a fitted effect of over 55% in size
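Parental HEK 293 cells stably expressing a modified CNG channel (no TSHR) report cAMP rise as membrane depolarization. Membrane potential dye with 100 uM RO 20-1724 was loaded for 60 min at room temperature, then compound added for 30 min; fluorescence read at 590 nm.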
TSHR ag: activates the human thyroid stimulating hormone receptor. 0.48% of 73,000 active. HEK293-CNG-TSHR cells (CNG channel as cAMP sensor), membrane potential dye, cAMP. Potency, µM (series often up to 57.1 µM), most hits filed as activators. P16473. AID 926; active means well fitted activation curve with a large enough effect in the main read-out, with a control signal flat, not every such curve was filed as active; inconclusive means small, poorly fitted or top-dose-only effect, or a change in a side signal; inactive means no such curve, though single readings can be large or run the other way; reference of the percent scale not stated here;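 further: the control signal comes from parental cells without the receptor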
Target sequence (P16473 whole entry, looked up): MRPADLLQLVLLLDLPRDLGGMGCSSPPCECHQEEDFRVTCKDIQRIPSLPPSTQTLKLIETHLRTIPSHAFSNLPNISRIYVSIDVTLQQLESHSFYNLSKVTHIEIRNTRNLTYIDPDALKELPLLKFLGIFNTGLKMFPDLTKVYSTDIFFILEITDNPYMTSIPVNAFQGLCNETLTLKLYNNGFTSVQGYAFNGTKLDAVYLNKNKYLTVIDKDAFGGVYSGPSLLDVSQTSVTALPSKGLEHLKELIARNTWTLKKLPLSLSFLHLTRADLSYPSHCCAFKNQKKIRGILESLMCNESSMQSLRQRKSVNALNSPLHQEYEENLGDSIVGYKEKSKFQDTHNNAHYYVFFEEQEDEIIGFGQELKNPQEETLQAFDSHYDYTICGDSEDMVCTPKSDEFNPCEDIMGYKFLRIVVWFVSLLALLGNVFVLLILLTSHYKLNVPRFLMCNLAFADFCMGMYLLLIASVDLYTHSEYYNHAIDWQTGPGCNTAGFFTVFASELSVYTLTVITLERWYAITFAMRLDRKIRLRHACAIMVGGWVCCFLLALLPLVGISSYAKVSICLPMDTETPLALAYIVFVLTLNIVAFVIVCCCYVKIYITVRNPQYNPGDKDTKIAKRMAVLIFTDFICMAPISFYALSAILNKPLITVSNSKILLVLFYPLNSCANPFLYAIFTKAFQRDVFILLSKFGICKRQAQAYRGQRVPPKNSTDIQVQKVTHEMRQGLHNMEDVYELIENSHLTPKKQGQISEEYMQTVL
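HEK 293 cells stably expressing TSHR and a modified CNG channel, with CNG-only parental cells as counterscreen, were preloaded 60 min at room temperature with membrane potential dye containing 100 uM RO 20-1724. Compound exposure was 30 min, and depolarization was read as fluorescence at 590 nm.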
Ub-GFP proteasome: proteasome inhibitors stabilizing ubiquitin-GFP reporter. Ubiquitin-GFP reporter cells, proteasome inhibition, GFP fluorescence; response scale: untreated = 0%, 10 µM MG-132 = 100%. Potency, µM (top dose mostly 45.9 µM), usual class: activators. 67,000 tested, under 10 active; active means well fitted activation curve with a large enough effect, not every such curve was filed as active; inconclusive means small, poorly fitted or top-dose-only effect, or another doubt; inactive means no such curve, though single readings can be large or run the other way
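Proteasome blockade was scored as a rise in GFP-expressing U2OS cells carrying a ubiquitin(G76V)-GFP construct, imaged after 4 hr compound treatment at 37 °C across a 46 uM–2.9 nM series.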
Of the large screens only hits and unclear results are named; the others gave an inactive call; ! = not confirmed by another sample. In the library only some 3.8% were active in any assay of this set; here they are far more common. Unless noted, the call rests on the fitted dose curve; in most records, active means well fitted curve in the direction sought with a large enough effect; inconclusive means small, poorly fitted or top-dose-only effect, or another doubt; inactive means no such curve, though single readings can be large; an effect the other way counts as inactive or inconclusive.

COCC(=O)O	HEK293 cAMP ctrl inconclusive, TSHR ag inconclusive (no result: GFP derepression, Ub-GFP proteasome)
O=c1c2ccccc2nnn1CSc1nc2cc(Cl)ccc2c(=O)n1Cc1ccco1	HEK293 cAMP ctrl 2µM, TSHR ag inconclusive
O=C(CCN1C(=O)COc2ccccc21)NCc1ccco1	none (no result: TSHR ag)
Cc1cc2nnc(SC3CCOC3=O)n2c2ccccc12 (stereo not given)	ERK AVP inh 15.8µM (no result: TSHR ag)
CCOC(=O)Cn1nnnc1C(CC)N(Cc1cc2ccc(C)cc2[nH]c1=O)C1CCCC1 (stereo not given)	HEK293 cAMP ctrl 15.8µM, TSHR ag inconclusive
COC(=O)[C@@H]1C[C@H]2CC[C@H](O)C[C@H]2N1Cc1c(F)cccc1Cl	none (no result: GFP derepression, HBB splice mod, HEK293 cAMP ctrl, TSHR ag, Ub-GFP proteasome)
CCCCC[C@H](O)c1cccc(OCc2ccc3ccccc3n2)c1	ERK AVP inh inconclusive, HEK293 cAMP ctrl 20µM, TSHR ag inconclusive
CCC(COC(=O)Nc1cccc(C)c1)NC(=O)OCC(C)C (stereo not given)	HEK293 cAMP ctrl inconclusive, TSHR ag inconclusive
Cc1cccc2cc(C#N)c(SCC(=O)N3CC(=O)Nc4ccccc43)nc12	GFP derepression 15.8µM, HBB splice mod inconclusive, HEK293 cAMP ctrl inconclusive, TSHR ag inconclusive
O=C(CN(Cc1cccs1)C(=O)CN1C(=O)COc2ccccc21)NCc1ccco1	HEK293 cAMP ctrl 16µM, TSHR ag inconclusive (no result: HBB splice mod)
COC(=O)[C@](C)(N)Cc1ccc(O)cc1	HEK293 cAMP ctrl inconclusive, TSHR ag inconclusive
CNC[C@H](O)c1ccc(O)c(O)c1	ERK AVP inh inconclusive (no result: HEK293 cAMP ctrl, TSHR ag)
CC(C)CC(c1nnnn1CC1CCCO1)N1CCN(c2cccc(Cl)c2)CC1 (stereo not given)	HEK293 cAMP ctrl 12.6µM, TSHR ag inconclusive
CCOC(=O)c1[nH]c(C)c(CN(CCc2ccccc2)S(C)(=O)=O)c1C	TSHR ag 31.6µM (no result: GFP derepression)
CC(C)CNC(=O)CN(C1CCCCC1)S(=O)(=O)c1ccccc1	TSHR ag 32µM
COc1ccc2nc(-c3ccccc3)[nH]c2c1	HEK293 cAMP ctrl inconclusive, TSHR ag inconclusive
CCOC(=O)Cc1csc(NC(=O)COc2ccc(N(C)S(=O)(=O)c3cccs3)cc2)n1	HEK293 cAMP ctrl 13µM, TSHR ag inconclusive
CN(C)c1ccc(C(=C2C=CC(=[N+](C)C)C=C2)c2c(O)c(S(=O)(=O)O)cc3cc(S(=O)(=O)O)ccc23)cc1	ERK AVP inh inconclusive
CS(=O)(=O)N1CCC2(CCN(Cc3ccc(C#N)cc3)CC2)CC1	none
O=C(Nc1ccc(N2CCOCC2)c(Cl)c1)c1ccco1	none
COc1ccc(C2SCCN2S(=O)(=O)c2ccc(F)cc2)cc1OC (stereo not given)	ERK AVP inh 13µM (no result: HBB splice mod)
COc1ncc2nc(-c3ccccc3)c(=O)n(C3CC3)c2n1	ERK AVP inh inconclusive
CCn1c(C(=O)N2CCC(C(=O)NCCCSC3CCCCC3)CC2)cc2sccc21	ERK AVP inh inconclusive, HEK293 cAMP ctrl 15.8µM, TSHR ag inconclusive
O=C(COC(=O)c1ccccc1NC(=O)c1ccco1)Nc1ccc2c(c1)OCO2	ERK AVP inh inconclusive, HEK293 cAMP ctrl inconclusive, TSHR ag inconclusive
c1ccc(-c2nnc3sc(-c4ccncc4)nn23)cc1	ERK AVP inh inconclusive
O=C(Nc1cccc2c1CCCC2)c1ccc(Br)o1	HEK293 cAMP ctrl 25µM, TSHR ag inconclusive
O=C(Nc1cccc2ccccc12)c1ccc(Br)o1	HEK293 cAMP ctrl inconclusive, TSHR ag inconclusive
Cn1c(C(=O)N(Cc2ccccc2)Cc2cccs2)cc2sccc21	HEK293 cAMP ctrl 16µM, TSHR ag inconclusive (no result: HBB splice mod)
Cc1cc(C)n(-c2nc(SCC(=O)NCC3CCCO3)c3c4c(sc3n2)CCCC4)n1 (stereo not given)	HEK293 cAMP ctrl 25µM, TSHR ag inconclusive (no result: Ub-GFP proteasome)
COc1cccc(C(=O)NC2=NCCS2)c1OC	none
Cc1occc1-c1nnc(SCC(=O)c2ccc(F)cc2)n1Cc1ccco1	none
CCOc1ccc2nc(-c3ccccc3)[nH]c2c1	HEK293 cAMP ctrl 16µM, TSHR ag inconclusive (no result: HBB splice mod)
COC(=O)c1cc(CSc2nc3ccc(C)cc3[nH]2)oc1C	HEK293 cAMP ctrl 20µM, TSHR ag inconclusive
O=C(c1ccncc1)N1CCC2(CC1)CN(c1ccccc1)C2	HEK293 cAMP ctrl inconclusive, TSHR ag inconclusive
O=C(NC1(C(=O)O)CCCC1)c1ccccc1	none
N#Cc1c(NC(=O)CSC2=NCCS2)sc2c1CCCC2	HEK293 cAMP ctrl inconclusive, TSHR ag inconclusive (no result: HBB splice mod)
COC(=O)CSc1nc2ccccc2o1	none
O=C(COC(=O)c1ccccc1NC(=O)c1ccco1)NCCC1=CCCCC1	HEK293 cAMP ctrl 25.1µM, TSHR ag inconclusive
O=C(Nc1ccc(N2CCN(C(=O)c3ccccc3)CC2)c(Cl)c1)c1ccco1	ERK AVP inh inconclusive (no result: TSHR ag)
CCn1c(C(=O)NCc2ccccn2)cc2sccc21	none (no result: ERK AVP inh, GFP derepression, HBB splice mod, Ub-GFP proteasome)
COc1ccc(-c2c3c(nc4sc(C(=O)Nc5cc(C)on5)c(N)c24)CCC3)cc1	ERK AVP inh 7.94µM
Cn1ncc(C#N)c1/N=C/N(Cc1ccccc1)Cc1ccccc1	ERK AVP inh inconclusive, HEK293 cAMP ctrl 16µM, TSHR ag inconclusive
COC(=O)[C@@]1(Cc2ccccc2)[C@H]2c3cc(C(=O)N(C)C)n(CCF)c3C[C@H]2CN1C(=O)c1ccccc1	HEK293 cAMP ctrl 25.1µM, TSHR ag inconclusive (no result: GFP derepression, Ub-GFP proteasome)
COc1ccc(NC(=O)N2CCCC3(CCN(C(=O)c4cccn4C)CC3)C2)cc1	none
COC(=O)c1ccc(CSc2nc3ccccc3c(=O)n2Cc2ccco2)o1	HEK293 cAMP ctrl 7.9µM, TSHR ag inconclusive
CCOc1nc(-c2ccc(OC)cc2)ccc1-c1noc(C)n1	none
COc1ccc(CCNC(=O)Cn2c(-c3nonc3N)nc3ccccc32)cc1OC	HEK293 cAMP ctrl inconclusive, TSHR ag inconclusive
CCCCCC(=O)Cc1cc(O)cc(O)c1C(=O)Oc1cc(CC(=O)CCCCC)c(C(=O)O)c(OC)c1	none (no result: GFP derepression, HBB splice mod, HEK293 cAMP ctrl, TSHR ag, Ub-GFP proteasome)
CCCCN(CC)S(=O)(=O)c1cccc2cccnc12	HEK293 cAMP ctrl 20µM, TSHR ag inconclusive (no result: ERK AVP inh, GFP derepression)
O=C(NCc1ccco1)C1CCN(C(=O)c2cc3sccc3n2Cc2ccc(F)cc2)CC1	TSHR ag 20µM
Cc1cccc(OCC(=O)Nc2ccc3c(c2)OCO3)c1C	HEK293 cAMP ctrl inconclusive, TSHR ag inconclusive

Assay outcomes (PubChem BioAssay)
